Screening data (PubChem BioAssay)
MPTP block – inhibitors of mitochondrial permeability transition pore; isolated mouse mitochondria, Ca2+ swelling absorbance, 30 min; inhibition, % at 10 µM; actives 1.4% (n = 360,000);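 active means inhibition of 50% or more, scaled per plate between neutral and stimulator controls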;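 further: 0% = DMSO wells given calcium and 100% = 1 mM EGTA wells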
dFosB act – activators of mouse delta FosB homodimer; purified delta FosB, TAMRA-CDK5 oligo fluorescence polarization; percent of positive-control signal above neutral wells; activation, % at 25 µM; actives 0.99% (n = 340,000); AID 493131;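 active means mean activation above about 17%, with every replicate also reaching it, limit read from the data, passing the limit was not always enough; inconclusive means only one of the two conditions met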
Target sequence (P13346 whole entry, looked up): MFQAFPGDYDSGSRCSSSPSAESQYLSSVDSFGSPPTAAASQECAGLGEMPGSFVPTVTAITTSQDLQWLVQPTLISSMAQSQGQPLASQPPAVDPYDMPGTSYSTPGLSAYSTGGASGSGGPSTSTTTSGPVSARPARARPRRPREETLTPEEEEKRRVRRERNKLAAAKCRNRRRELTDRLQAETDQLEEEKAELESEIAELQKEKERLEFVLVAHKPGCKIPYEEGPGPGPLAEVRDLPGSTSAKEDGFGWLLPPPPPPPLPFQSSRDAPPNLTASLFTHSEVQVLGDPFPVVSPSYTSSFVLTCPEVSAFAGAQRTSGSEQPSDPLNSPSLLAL
HSF-1 act – increases HSF-1 driven luciferase reporter signal; NIH3T3-HGL HSF-1 luciferase reporter, MG132, 8 h; 100% = twice DMSO control signal; activation, % at 9 µM; actives 1.7% (n = 300,000); AID 504408;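 active means mean replicate activation of at least 50% with a set share of replicates each reaching 50%; inconclusive means only one of those two conditions met; inactive means mean below 50% and too few replicates reaching it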;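 further: 0% = median of the neutral control wells and 100% = twice that signal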
HSF1 inh – HSF1 inhibition. NIH3T3-HGL HSE-luciferase, MG132-induced, luminescence 8 h; active compounds read low. activity change, negative = inhibition, % at 7.5 µM (by protocol). actives 0.77% (n = 300,000);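 active means more than half of replicate wells show activity change below -50%, luminescence cut by over half; inconclusive means some wells, but at most half, below -50%; inactive means no replicate well below -50%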;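 further: luciferase reports HSF-1 transcriptional activity via heat shock element; 0% = median of DMSO wells and -100% = zero luminescence signal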
Platelet DG rel – modulates dense granule release in human platelets. human platelet-rich plasma, SFLLRN dense granule ATP release, luminescence. inhibition, %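 (compounds screened at 7.5 µM in platelet-rich plasma)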. actives 0.22% (n = 300,000);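 active means mean replicate score, as percent of positive control, at or above 50; inconclusive means mean below 50 but at least one replicate at or above 50; inactive means mean and every replicate below 50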
HSP90 refold inh – HSP90 refolding inhibition in rabbit reticulocyte lysate | AID 1789 | luciferase refolding luminescence, 3 h | actives 0.91% (n = 290,000) | inhibition, % at 5.6 µM;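 active means inhibition above the screen-wide mean plus 3 SD, computed separately per campaign, cut at about 16% in these data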;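 further: 0% = DMSO wells and 100% = 60 µM geldanamycin wells; inhibitors lower the luminescence because luciferase stays unfolded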
* hit, by the source's call; u = inconclusive; x = not tested or not shown. In the library only some 4.9% were active in any assay of this set; here they are far more common.

SMILES	MPTP block	dFosB act	HSF-1 act	HSF1 inh	Platelet DG rel	HSP90 refold inh
Cc1ccc(O)c(-c2cc(-c3ccc(F)cc3)no2)c1	23.3	-11.8	19.6	5.6	17.7	-2.9
CCN(Cc1ccccc1)S(=O)(=O)c1ccc(OC)cc1	-1.4	0.1	5.6	0.8	4.8	1.6
CC1(C(=O)NS(=O)(=O)c2cccc(Cl)c2)CCN1C(=O)C1CCCCC1 (stereo not drawn)	0.2	x	x	x	x	x
N/C(=N\OC(=O)c1ccc(Cl)cc1Cl)c1ccc(Cl)cc1	1.3	-0.2	-72.8	-71.7*	-17.8	9.1
CC(OC(=O)CN1C(=O)NC2(CCCC2)C1=O)C(=O)c1ccccc1 (stereo not drawn)	-1.3	-11.0	-75.9	-69.9*	-22.2	x
COc1ccc(-c2cc3nc(C)n(N)c(=O)c3s2)cc1	1.9	9.3	-72.1	-70.4*	87.0*	84.8*
COc1ccc2cc(CN(Cc3ccco3)C(=S)NCC3CCCO3)c(=O)[nH]c2c1 (stereo not drawn)	-1.7	-13.2	55.3*	24.7	5.3	-1.7
CNC(=O)Cn1nc(C)c2ccccc2c1=O	0.3	1.1	-82.4	-78.3*	3.2	2.9
CCn1c(=O)n(CC)c2cc(NC(=O)C(C)c3ccccc3)c(Br)cc21 (stereo not drawn)	-0.1	-8.0	20.4	2.1	-6.3	-2.0
CC(=O)Nc1cc(-c2cccc(CO)c2)cn2c(-c3ccc(C(C)=O)cc3)cnc12	-0.7	x	x	x	x	x
COc1ccc(OC)c2c1C(=O)c1ccccc1C2=O	x	x	-2.2	5.0	-4.1	-1.1
Cc1ccc(S(=O)(=O)CCN2CCN(c3ccccc3)CC2)cc1	0.8	-10.9	119.7*	96.0	-4.2	-1.2
COc1cc(/C=C2\SC(=O)N(c3cccc(Cl)c3)C2=O)cc([N+](=O)[O-])c1O	0.2	-7.7	x	x	x	3.3
O=C1C(Cl)=C(NCCc2ccccc2)C(=O)c2ccccc21	1.1	-1.0	x	x	x	x
CCCC(=O)c1ccc(N2CCN(C(=O)c3ccccc3)CC2)c(F)c1	2.4	-9.9	x	x	x	-0.1
Cc1ccccc1CSc1nsc(N)n1	0.6	0.5	60.5*	15.8	1.1	-0.8
O=C1C=C(NCc2ccccc2)c2ccccc2C1=O	1.3	1.7	70.3*	50.6	-2.3	11.7
CN(Cc1nnc(-c2ccc(F)cc2)o1)c1ccccc1	-4.3	-11.9	59.7*	13.2	17.3	5.3
CC1CCCCN1N=Nc1nc2c([nH]1)c(=O)n(C)c(=O)n2C (stereo not drawn)	-0.6	1.2	x	x	x	x
COc1ccc(N2C(=O)C(Cl)=C(Oc3cccc(OC)c3)C2=O)cc1	0.6	-3.8	136.5*	69.9	11.6	-0.6
Cc1cc(C)c(S(=O)(=O)N2CCN(CCN3C(=O)c4cccc5cccc(c45)C3=O)CC2)cc1[N+](=O)[O-]	x	x	x	x	x	1.4
COC(=O)c1ccc(NC(=O)c2ccc(NS(=O)(=O)c3cccc4cccnc34)cc2)cc1	1.9	-1.9	0.9	2.0	-3.1	16.8*
Cc1ccc2c(c1)c1c(n2CC(O)CN2CCOCC2)CCCC1 (stereo not drawn)	x	x	-75.8	-69.7*	-0.4	-4.0
COc1ccc(NC(=O)CSc2c3c(nc4cc(Cl)ccc24)CCCC3)cc1OC	-1.0	-9.1	127.5*	74.2	u	2.7
CC1(C(=O)NS(=O)(=O)c2ccc(F)cc2F)CCN1C(=O)CC1CCCCC1 (stereo not drawn)	-1.2	x	x	x	x	x
SMILES	MPTP block	dFosB act	HSF-1 act	HSF1 inh	Platelet DG rel	HSP90 refold inh
COc1cccc(C(=O)NCc2ccc(-c3nc4ccccc4s3)cc2)c1	0.8	0.4	17.6	5.9	-6.2	1.1
COc1ccccc1C(=O)NCc1ccc(-c2nc3ccccc3s2)cc1	-2.3	1.7	-52.8	-59.3*	-3.7	10.8
CC(C)C[C@@H](CC#N)N1CCN(Cc2ccccc2)CCC1=O	0.4	5.7	-69.3	-61.3*	6.9	-4.1
C=CCN(CC=C)c1cnn(-c2nc3ccccc3[nH]2)c(=O)c1Cl	3.5	-19.8	u	27.6	1.1	6.4
COc1ccc(CC(=O)NCc2ccc3c(c2)OCO3)cc1	-1.4	6.6	4.4	-3.4	-2.4	-2.5
Cc1ccc(C(=O)NCC(C)NC(=O)c2ccc(C)c([N+](=O)[O-])c2)cc1[N+](=O)[O-] (stereo not drawn)	6.3	-3.9	87.7*	51.0	-21.8	x
O=C(NNC(=O)c1csc(N2CCOCC2)n1)c1ccc(Cl)nc1	-0.1	1.5	-2.4	-1.4	-4.1	x
COc1cc(N/C(N)=N/c2nc(C)cc(C)n2)c(OC)cc1Cl	6.0	5.0	x	x	2.8	3.3
COc1ccc(N=C2C(=Nc3ccc(OC)cc3)N(c3ccc(OC)cc3)C(=S)N2C(=O)c2ccc(OC)cc2)cc1	3.2	-2.3	65.2*	23.7	0.2	0.3
CCCCn1nnnc1C1(C)CCC(=O)N1CCc1c[nH]c2ccccc12 (stereo not drawn)	1.4	x	x	x	x	x
CCn1c(SCC(=O)Nc2oc(C)c3c(C)n[nH]c(=O)c23)nc2sc(C)c(C)c2c1=O	0.5	-10.2	-77.8	-71.3*	1.7	x
Brc1ccc(OCCCOc2cccc3cccnc23)cc1	-0.1	-14.0	56.1*	14.4	-5.5	1.3
Cc1cc(/C=C2/C(=O)NN(c3ccccc3)C2=O)c(C)n1-c1cccc(O)c1	3.0	-2.2	-68.9	-63.3*	-0.3	14.2
Cc1cc(C(=O)Nc2sc3c(c2C#N)CCC(C)C3)cs1 (stereo not drawn)	0.6	-0.9	74.4*	23.1	5.9	-5.8
O=C(Oc1ccc(C(=S)N2CCOCC2)cc1Br)c1cc(Cl)ccc1Cl	0.0	-4.6	78.4*	19.0	2.7	3.1
O=C(NCCC1=CCCCC1)NC1CCCCC1	1.5	-1.9	49.5	23.9	54.0*	2.8
NC(=O)c1snnc1-c1ccccc1	-0.1	-0.7	3.4	-0.8	-6.8	-2.9
c1ccc(N2CCOCCOCCOCCOCC2)cc1	0.7	-2.8	1.0	-9.8	-10.2	-0.9
Cc1cccc(C)c1OCCCCn1cnc2ccccc2c1=O	-2.6	-11.1	20.8	7.7	-6.9	3.5
CN(C(=O)CN1CCN(c2cnn(-c3ccccc3)c(=O)c2Cl)CC1)C1CCS(=O)(=O)C1 (stereo not drawn)	-1.8	-5.2	x	x	x	x
CC(O)c1nc2ccccc2n1Cc1nnc(-c2ccc(Cl)cc2)o1 (stereo not drawn)	0.8	-1.0	-68.1	-55.7*	-6.0	-0.8
C=C1[C@@H](OC(C)=O)C=C[C@@]2(C)C=CC(=O)[C@@](C)(OC(C)=O)[C@@H]2[C@@H](OC(C)=O)[C@]2(O)[C@@H](C)C(=O)O[C@H]2[C@H]1Cl	-0.1	x	x	x	x	x
O=c1c(-c2ccccc2)c1-c1ccccc1	x	x	-3.3	12.8	-0.9	20.2*
CN(C)/N=C/C=C1\CCC/C(=C/c2cccs2)C1=O	2.8	-21.3	75.8*	41.1	5.6	-1.3
O=C(NCCC1CC1(Cl)Cl)Nc1ccccc1 (stereo not drawn)	6.0	-2.3	10.6	0.2	2.1	2.0
O=C(/C=C/c1cccc(Cl)c1)Nc1ccncc1	12.1	-18.3	1.6	4.4	1.6	-1.3
CCn1c(COc2ccc(C)cc2)nnc1SCC(=O)Nc1ccc2c(c1)OCCO2	0.1	-5.7	-75.9	-70.6*	-0.8	-2.4
